Results on twelve compounds are retold here after PubChem BioAssay.

Assay [1] can be described thus: inhibitors of TNFa-induced NFkB p65 translocation, primary screen, imaging, HUVEC, MLSMR starter and 10KST1 sets (AID 438;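 active = inhibition above 20% together with a positive visual image hit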;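 also: compound added about 3h40 before a 20 min TNFalpha stimulation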;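 as to inhibition: signal is the nuclear over cytoplasmic p65 intensity ratio per well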). The conditions noted are these: HUVEC TNFa-induced p65 nuclear translocation; cell count: measured here: nuclei count (cytotoxicity indicator), at 2.08 µM unless noted; inhibition: at 2 µM, stronger effect = higher value unless noted.
A short description of assay [2]: endothelial E-selectin expression blockers – imaging, HUVEC, immunofluorescence, MLSMR starter and 10KST1 sets, primary screen (AID 487;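 active = visually confirmed hit in the image check and inhibition above 20%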;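 as to inhibition: signal is fraction of cell area covered by stained E-selectin grains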;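 as to nuclei count: 100% = median nuclei count of all wells on the same plate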). The conditions noted are these: HUVEC TNFalpha-induced E-selectin immunofluorescence imaging, at 2 µM; inhibition: stronger effect = higher value; nuclei count: measured here: cell number, toxicity.
Assay [3] can be described thus: Primary imaging screen for DUSP6 inhibitors that restore phospho-Erk in transfected HeLa cells, chemical complementation (AID 609;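 active = compounds giving at least 50% inhibition in the cell-based MKP-3 phosphatase rescue imaging test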;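 as to inhibition: phospho-Erk level distribution per well compared with pooled transfected vehicle control wells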). The conditions noted are these: HeLa MKP-3 transfected, phospho-Erk imaging KS statistic, at 10 µM.
Assay [4] addresses Dual specificity protein phosphatase 6 (Homo sapiens) (UniProt Q16828). The description is as above. The conditions noted are these: HeLa MKP-3 transfected, phospho-Erk imaging KS statistic, at 10 µM, stronger effect = higher value.
In assay [5] the target is Voltage-gated potassium channel subunit beta-2 (Rattus norvegicus) (UniProt P62483). The experiment in a line: inhibitors of rat Kvbeta2 reductase activity – biochemical, NADPH fluorescence, primary screen (AID 622).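 Also: slope of raw intensity against log time taken from 70 to 1610 s.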 The conditions noted are these: recombinant KvBeta, 4-cyanobenzaldehyde reduction, at 10 µM, stronger effect = higher value.
Sequence of Voltage-gated potassium channel subunit beta-2 (Rattus norvegicus) (P62483 whole entry, looked up): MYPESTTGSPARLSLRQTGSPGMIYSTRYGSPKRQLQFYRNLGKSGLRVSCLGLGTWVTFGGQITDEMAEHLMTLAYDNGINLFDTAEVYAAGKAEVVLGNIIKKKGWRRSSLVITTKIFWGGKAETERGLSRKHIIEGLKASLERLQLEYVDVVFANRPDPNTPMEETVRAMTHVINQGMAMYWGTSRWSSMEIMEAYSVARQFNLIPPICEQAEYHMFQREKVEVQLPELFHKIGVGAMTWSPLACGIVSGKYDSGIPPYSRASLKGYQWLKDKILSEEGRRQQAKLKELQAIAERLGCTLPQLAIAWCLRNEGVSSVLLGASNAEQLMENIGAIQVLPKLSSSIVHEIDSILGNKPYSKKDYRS
Assay [6] has the same target. Put plainly: enhancers of rat Kvbeta2 NADPH turnover – biochemical, NADPH fluorescence, primary screen (AID 623;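 active = NADPH fluorescence slope more negative than the mean of all samples by about 3 SD, 99.7% confidence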;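 also: fluorescence intensity change per second fitted from 20 to 320 s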). The following applies: Recombinant KvBeta, NADPH fluorescence decrease slope, 10 min; at 10 µM; stronger effect = lower value.
The target in assay [7] is Muscarinic acetylcholine receptor M4 (Homo sapiens) (UniProt P08173). Put plainly: M4-linked GIRK flux change, two-sided – cell-based, HEK293 M4/GIRK, thallium flux, BTC-AM, M4 allosteric agonist project, primary screen (AID 625;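 active = fluorescence slope after compound addition differing from the mean of all tested samples at 99.7% confidence, mostly higher but some lower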;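 also: thallium influx through GIRK channels coupled to M4 in HEK293 cells with BTC-AM dye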). The conditions noted are these: at 10 µM, actives lie on both sides.
Sequence of Muscarinic acetylcholine receptor M4 (Homo sapiens) (P08173 whole entry, looked up): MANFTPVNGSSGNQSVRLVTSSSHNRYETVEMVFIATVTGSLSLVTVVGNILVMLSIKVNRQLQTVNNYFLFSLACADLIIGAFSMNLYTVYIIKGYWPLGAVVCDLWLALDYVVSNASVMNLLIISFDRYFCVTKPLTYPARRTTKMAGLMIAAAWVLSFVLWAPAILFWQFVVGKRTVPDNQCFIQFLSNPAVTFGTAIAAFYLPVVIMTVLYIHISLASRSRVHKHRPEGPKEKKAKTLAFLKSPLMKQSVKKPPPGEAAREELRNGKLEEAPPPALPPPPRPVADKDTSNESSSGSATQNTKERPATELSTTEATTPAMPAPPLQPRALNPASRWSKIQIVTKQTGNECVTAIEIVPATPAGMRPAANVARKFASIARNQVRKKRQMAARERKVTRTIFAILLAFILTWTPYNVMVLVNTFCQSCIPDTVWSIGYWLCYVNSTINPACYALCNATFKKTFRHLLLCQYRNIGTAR
Assay [8] in a line: inhibitors of larval lipid processing in zebrafish, primary screen, whole organism, PED6 fluorescence, gall bladder and intestine (AID 686;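 active = a full or partial loss of lipid-probe fluorescence in the fish gall bladder, intestine or both, judged by eye; inactive = no fluorescence loss, or compound toxic to the fish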;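 also: larvae 5 to 7 days old with five fish per well; signal comes from phospholipase A2 cleavage of quenched PED6 carried via bile; overnight exposure to compound and PED6 before scoring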). The following applies: Zebrafish larvae PED6 lipid processing, fluorescence scoring.
Assay [9] in a line: loss of swimming-algae plug formation – whole organism, Chlamydomonas reinhardtii, WT vs cilia-less mutant, absorbance, 96-well, primary screen (AID 463189;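 active = inhibition at or above 50% relative to wild type and mutant plate controls; inactive = inhibition below 50%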;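 also: 0% = wild type cc124 cells in DMSO and 100% = ciliumless bld1 mutant cells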). The conditions noted are these: Chlamydomonas reinhardtii gravitaxis, OD600 absorbance, 2 days; at 10 µM; stronger effect = higher value.
The nature of assay [10]: reduction of polyQ htt aggregates in cells – imaging, exon1htt(103Q)mCFP cells, high-content imaging, primary screen (AID 483;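 active = visual image review flags a hit and inhibition of aggregation exceeds 20%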;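 also: compound exposure lasted 3 days before fixation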;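 as to nuclei count: percent of the per-plate median nuclei count of sample wells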). The following applies: exon1htt(103Q)mCFP cell line, aggregate imaging, at 2 µM; inhibition of aggregation: stronger effect = higher value; nuclei count: measured here: cell count, toxicity.
For assay [11], the target named is Alpha-2C adrenergic receptor (Homo sapiens) (UniProt P18825). The experiment in a line: compounds altering alpha2C-coupled GIRK flux – cell-based, HEK293 alpha2C/GIRK1/2, thallium flux, primary screen (AID 624;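 active = fluorescence slope after compound addition differing from the mean of all screened samples at 99.7% confidence, in either direction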;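 also: slope of fluorescence ratio to pre-addition baseline per second over 15 to 24 s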). The following applies: thallium flux BTC fluorescence, at 10 µM, actives lie on both sides.
Sequence of Alpha-2C adrenergic receptor (Homo sapiens) (P18825 whole entry, looked up): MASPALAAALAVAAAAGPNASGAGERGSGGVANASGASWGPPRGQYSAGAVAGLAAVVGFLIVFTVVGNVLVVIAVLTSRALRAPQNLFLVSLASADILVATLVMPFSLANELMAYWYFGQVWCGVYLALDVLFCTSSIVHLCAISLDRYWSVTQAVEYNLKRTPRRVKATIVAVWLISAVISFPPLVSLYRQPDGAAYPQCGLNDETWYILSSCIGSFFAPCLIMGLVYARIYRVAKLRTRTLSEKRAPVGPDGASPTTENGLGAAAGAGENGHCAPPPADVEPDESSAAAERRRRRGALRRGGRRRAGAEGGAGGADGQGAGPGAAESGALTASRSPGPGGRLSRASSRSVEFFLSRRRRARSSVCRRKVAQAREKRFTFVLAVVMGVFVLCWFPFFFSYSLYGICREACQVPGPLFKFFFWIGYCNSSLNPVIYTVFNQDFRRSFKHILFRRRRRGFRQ
A short description of assay [12]: blockers of RIG-like receptor reporter activation – cell-based, Sendai virus stimulus, luciferase, 10K MLSCN set, TLR/RLR signaling modifier project, primary screen (AID 602276;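 active = inhibition at or above 50% at 10 µM; inactive = inhibition below 50%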;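 also: firefly luciferase from ISG56 promoter only with Renilla not read in this screen; 0% = Sendai virus plus DMSO and 100% = medium plus DMSO without virus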). The following applies: HEK293 RL24 IRF3 luciferase reporter, at 10 µM, stronger effect = higher value.
Assay [13] in a line: TLR3 IRF3 reporter activation blockers – cell-based, poly I:C stimulus, luciferase, 10K MLSCN set, primary screen (AID 602277;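 active = inhibition of the reporter signal at or above 50%; inactive = inhibition below 50%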). The conditions noted are these: HEK293-TLR3 RL24 IRF3 luciferase reporter, at 10 µM, stronger effect = higher value.
Setting [14] is: measured here: cell density z-score.
[15] abbreviates: measured here: nuclear c-Myc green intensity z-score.
Where [16] appears, read: measured here: nuclear pErk red intensity z-score, stronger effect = higher value.

SMILES strings stand for the structures. Active and inactive are the calls of the source.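 The calls were made as follows, unless noted: active = fluorescence slope higher than the sample average by over 3 SD (cut at about -0.22 in these data, passing the limit was not always enough); inactive = the rest.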

Sequence of Dual specificity protein phosphatase 6 (Homo sapiens) (Q16828 whole entry, looked up): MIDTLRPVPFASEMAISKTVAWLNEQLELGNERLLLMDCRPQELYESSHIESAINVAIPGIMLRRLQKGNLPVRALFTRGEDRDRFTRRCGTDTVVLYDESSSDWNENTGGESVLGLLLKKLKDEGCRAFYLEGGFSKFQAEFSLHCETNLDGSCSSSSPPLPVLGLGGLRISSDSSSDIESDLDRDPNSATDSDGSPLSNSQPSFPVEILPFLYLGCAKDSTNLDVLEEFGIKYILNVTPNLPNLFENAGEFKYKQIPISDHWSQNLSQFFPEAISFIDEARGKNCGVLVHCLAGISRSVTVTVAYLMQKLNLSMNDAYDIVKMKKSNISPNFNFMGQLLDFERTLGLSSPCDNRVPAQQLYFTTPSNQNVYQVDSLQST

`O=C(c1ccco1)C12CN3CN(CN(C3)C1)C2` displayed a cell count in assay [1] of 403. Besides, the inhibition in assay [1] is -7% (inactive); in assay [2] it was -98.3% (inactive); in [4], 17.4% (inactive); in [9], -4.37% (inactive). In [2], this compound gave a nuclei count of 165%. In addition, the z-score in assay [3] (setting [14]) is -0.216; in assay [3] (setting [15]) it was 0.212; in [3] (setting [16]) it was 0.209. Besides, the fluorescence slope in [5] was -0.431 (inactive); in assay [7] it was 0.00486 (inactive). Besides, the NADPH fluorescence slope in assay [6] is -0.000115 (inactive). Besides, the call in assay [8] was inactive.

On to `CNC(=O)N(C)c1nnc(C(C)(C)C)s1`, for which the cell count in assay [1] stood at 642. The inhibition in assay [1] was -6.4% (inactive); in assay [2] it was -26% (inactive); in [4], 11.9% (inactive); in assay [9], 119% (active). The same compound had a nuclei count in assay [2] of 73.8%. Moreover, the z-score is -3.07 in [3] (setting [14]), 0.0042 in assay [3] (setting [15]) and -1.4 in assay [3] (setting [16]). In addition, the fluorescence slope in [5] is -0.502 (inactive); in assay [7], 0.00657 (inactive). The NADPH fluorescence slope in [6] was -9.9e-05 (inactive). For the same compound, the call in assay [8] was inactive.

The compound `CCOC(=O)C1=C(C)OC(N)=C(C(=O)OCC)[C@@]12C(=O)N(CC(N)=O)c1ccccc12` gave a cell count in [1] of 465. Also, the inhibition in assay [1] was -6.3% (inactive); in [2], -219% (inactive); in assay [4] it was -0.624% (inactive); in [9], 5.83% (inactive). In [2], this compound showed a nuclei count of 186%. Also, the z-score is -0.479 in assay [3] (setting [14]), -0.527 in assay [3] (setting [15]) and -0.153 in [3] (setting [16]). Moreover, the figures for the fluorescence slope in assay [5] and in assay [7] were -0.445 (inactive) and 0.00512 (inactive), respectively. In assay [6], the NADPH fluorescence slope is -5.7e-05 (inactive). In addition, the outcome in assay [8] was inactive.

For the compound `COc1ccccc1N(CC(=O)NC1CCCCC1)C(=O)c1cnn(C(C)C)c1`, the cell count in [1] is 526. Moreover, the inhibition is 2.5% (inactive) in [1], -128% (inactive) in assay [2], -9.99% (inactive) in assay [12] and -3.91% (inactive) in assay [13]. Further, the inhibition of aggregation in assay [10] was 3.2% (inactive). The nuclei count in [10] turned out to be 102%; in [2] it was 157%. Moreover, the fluorescence slope in assay [5] is -0.598 (inactive). In addition, in [6], the NADPH fluorescence slope is 9.1e-06 (inactive). For the same compound, the slope in [11] was 0.00634 (inactive).

`Nc1c(C(=O)NCc2ccco2)c2nc3ccccc3nc2n1CCN1CCCCC1`: the cell count in [1] worked out at 676. The inhibition was 18.1% (inactive) in assay [1], 50.8% (inactive) in [2], -6.06% (inactive) in assay [4] and 131% (active) in [9]. In assay [2], this compound displayed a nuclei count of 138%. Also, the z-score in assay [3] (setting [14]) is -0.477; in [3] (setting [15]), 2.3; in assay [3] (setting [16]), -0.0288. In addition, the fluorescence slope in assay [5] is -0.0963 (inactive); in assay [7] it was 0.00537 (inactive). Moreover, in [6], the NADPH fluorescence slope was -2.8e-05 (inactive). Further, the outcome in [8] was inactive.

In assay [1], `Cn1c(=O)cc(OCC(=O)N2CCN(C3CCCCC3)CC2)c2ccccc21` yielded a cell count of 535. For the same compound, the inhibition in assay [1] is -5.5% (inactive); in [2] it was -119% (inactive); in [12], 2.25% (inactive); in [13] it was 55.3% (active). Further, the inhibition of aggregation in assay [10] is 14.2% (inactive). In addition, the values for the nuclei count in assay [10] and in [2] were 81.7% and 113%, respectively. Besides, the fluorescence slope in assay [5] was -0.533 (inactive). In assay [6], the NADPH fluorescence slope was -5e-05 (inactive). The slope in assay [11] was 0.00729 (inactive).

Turning to `CCOC(=O)c1cc(C)n(CCc2cnc[nH]2)c1C`, the cell count in assay [1] amounted to 561. In addition, the inhibition was 2.4% (inactive) in assay [1], -44.2% (inactive) in assay [2], -2.59% (inactive) in assay [4] and -3.61% (inactive) in assay [9]. In [2], the nuclei count was 123%. Also, the z-score in assay [3] (setting [14]) is -1.19; in assay [3] (setting [15]) it was -0.0641; in assay [3] (setting [16]), 0.767. The fluorescence slope in [5] was -0.47 (inactive); in assay [7], 0.00519 (inactive). The NADPH fluorescence slope in assay [6] was -9.2e-05 (inactive). The compound was called inactive in [8].

Regarding `CCc1nc(N2CCNCC2)c(C#N)c2c1CSC(C)(C)C2`, the cell count in assay [1] stood at 652. The inhibition in [1] was 3% (inactive); in [2] it was -79.8% (inactive); in assay [4] it was 1.12% (inactive); in [9] it was 15% (inactive). For the same compound, the nuclei count in assay [2] worked out at 159%. The figures for the z-score in [3] (setting [14]), in [3] (setting [15]) and in [3] (setting [16]) were -1.09, -0.257 and 0.497, respectively. For the same compound, the fluorescence slope in assay [5] is -0.474 (inactive); in assay [7] it was 0.00552 (inactive). Besides, the NADPH fluorescence slope in [6] is -1.6e-05 (inactive). Besides, the compound was called inactive in [8].

Compound `CCCN(CC#CCO)CCC` came in with a cell count in assay [1] of 701. In addition, the inhibition in [1] was 11.7% (inactive); in assay [2] it was -121% (inactive); in assay [4], -11.4% (inactive); in [9], -2.44% (inactive). The nuclei count in assay [2] stood at 162%. The z-score was found to be 0.317 in assay [3] (setting [14]), 1.4 in [3] (setting [15]) and 0.749 in [3] (setting [16]). Also, the values for the fluorescence slope in assay [5] and in assay [7] were -0.448 (inactive) and 0.00435 (inactive), respectively. For the same compound, the NADPH fluorescence slope in assay [6] was -4.9e-05 (inactive). For the same compound, the call in assay [8] was inactive.

The compound `CN(C)CCOC(=O)c1cn(Cc2ccccc2)c2ccccc12` came in with a cell count in assay [1] of 639. Further, the inhibition in assay [1] was -9.5% (inactive); in assay [2], -111% (inactive); in [4], -6.06% (inactive); in assay [9], 37% (inactive). Also, the nuclei count in assay [2] came to 182%. Moreover, the z-score was 1.72 in assay [3] (setting [14]), -0.185 in assay [3] (setting [15]) and -0.202 in assay [3] (setting [16]). The results for the fluorescence slope in assay [5] and in assay [7] were -0.507 (inactive) and 0.00681 (inactive), respectively. Also, the NADPH fluorescence slope in assay [6] was -6.8e-05 (inactive). Further, the compound was called inactive in assay [8].

Compound `CCCCNC(=O)Nc1ccc(C(O)(C(=O)OCC)C(F)(F)F)cc1` (configuration not stated) had a cell count in assay [1] of 688. The inhibition in [1] was -5.9% (inactive); in assay [2] it was -16.7% (inactive); in [4] it was 3.49% (inactive); in [9], 5.22% (inactive). This compound also had a nuclei count in [2] of 173%. The z-score in assay [3] (setting [14]) was -0.832; in [3] (setting [15]), -1.24; in [3] (setting [16]), 1.19. Further, the fluorescence slope in assay [5] is -0.432 (inactive); in assay [7] it was 0.00537 (inactive). For the same compound, the NADPH fluorescence slope in assay [6] is -4.2e-05 (inactive). Besides, the compound was classed as inactive in assay [8].

On to `COc1ccc(C(=O)CC2C(=O)N(C)C(=O)N(C)C2=O)cc1`, for which, in [1], the cell count worked out at 726. Moreover, the inhibition in assay [1] was 14.4% (inactive); in [2], -27.9% (inactive); in [4], -3.95% (inactive); in [9] it was 0.215% (inactive). The nuclei count in assay [2] stood at 135%. Also, the z-score was 0.66 in assay [3] (setting [14]), 0.621 in assay [3] (setting [15]) and -1.11 in [3] (setting [16]). Moreover, the fluorescence slope in assay [5] is -0.453 (inactive); in assay [7], 0.00539 (inactive). The NADPH fluorescence slope in assay [6] was -4.3e-05 (inactive). In [8], the result was inactive.
